# Hits are enriched below; roughly 3.5% of the tested compounds scored in any of these assays.
# TEAD-YAP inh: TEAD-YAP interaction inhibition | inhibition, % at 9.12 µM | 640,000 compounds, 1.4% hits | AID 1259422 | HEK-TIYL cells, TEAD-Gal4/YAP UAS-luciferase luminescence; in the data active means inhibition above about 32%;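 further: 0% = median of test compound wells and 100% = reference inhibitor wells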
# GPR151 ag: activates the human receptor GPR151; Q8TDV0; PathHunter beta-arrestin GPR151 cells, luminescence; 650,000 compounds, 1% hits; activation, % at 11.2 µM; in the data active means activation above about 4.9%;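 further: 0% = median of compound wells and 100% = cells with positive control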
# MITF primary: human MITF inhibition, primary screen. AID 1259374. inhibition, % at 2.6 µM. AlphaScreen MITF homodimerization, bead proximity signal. 650,000 compounds, 0.91% hits. O75030; in the data active means inhibition above about 50%;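 further: 0% = vehicle wells with protein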
# FBW7 activator: human FBW7 E3 ligase activation, primary screen; Q969H0; AlphaScreen FBW7–phospho-cyclin E peptide binding, activator screen; normalized activity (activation), % at 26.1 µM; 650,000 compounds, 0.13% hits; AID 1259310; in the data active means normalized activity above about 1.9%;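 further: purified mutant Fbw7 with reduced substrate affinity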
# The depositor's hits bear a star; ! = repeats disagree.
SMILES,TEAD-YAP inh,GPR151 ag,MITF primary,FBW7 activator
O=C(COc1ccccc1-c1ccccc1)N/N=C/c1ccncc1,52*,-2,15,1
COc1ccc(C(=O)N2CCN(Cc3ccc(Br)cc3)CC2)cc1,31,1,44,0
Cc1cccc2[nH]c(-c3ccc(NC(=O)C4CCCCC4)cc3)nc12,-95,-2,1,0
CCCNc1nc(-c2ccc(C(N)=O)cc2)nc2c1ncn2-c1ccccc1,52*,1,-7,0
CCN(CC)c1ncnc2c1cnn2-c1cccc(C)c1,60*,1,4,0
COc1cccc(-c2noc(/C=C/c3ccc(OC)c(OC)c3)n2)c1,-23,1,14,0
O=C(N/N=C/c1cccc([N+](=O)[O-])c1O)c1cccs1,-46,1,73*,-1
CCSc1nnc(-c2ccccc2)c2sc(C)nc12,-1,0,-3,0
CC1CCN(C(=O)c2cc(Br)ccc2Cl)CC1,-2,-1,-20,0
O=c1oc2ccccc2cc1-c1cn2ccccc2n1,75*,-11,1,0
O=C(CCc1cccs1)NCC1CCC2(CCN(C(=O)c3ccc(F)cc3)CC2)O1 (centres undefined),-2,0,-1,-1
Cc1cc(O)c(C=O)c2c1C(=O)Oc1c(COC(=O)/C=C/C(=O)O)c(O)c(C(=O)O)c(C)c1O2,5,0,76*,0
CCOc1ccccc1Nc1c(-c2ccccc2)c(=O)c1=O,-8,-1,-1,0
Cc1cc(NC(=O)Cn2nc(C(=O)N3CCOCC3)cc2C)c2ccccc2n1,-8,-1,-20,0
Cc1c(Cl)cccc1NS(=O)(=O)c1ccc2c(c1)OCCN2C,11,0,11,0
Cc1ccc(NS(=O)(=O)c2ccc3c(c2)OCCN3C)cc1F,12,0,11,0
CC(O)c1ccc(Nc2nccc(-c3cccc(NS(C)(=O)=O)c3)n2)cc1 (centres undefined),77*,1,12,1
CCc1ccccc1NS(=O)(=O)c1ccccc1S(=O)(=O)Nc1ccccc1CC,-3,-1,0,0
COc1cccc(Nc2nnc(Cc3ccccc3Cl)c(=O)[nH]2)c1,46*,-1,-4,0
CC(C)c1cc(NCc2cccnc2)n2c(nc3ccccc32)c1C#N,3,0,1,0
Cc1sc2ncn(CC(=O)NCCCC(=O)N3CCCCCC3)c(=O)c2c1C,5,3,7,0
COc1ccc(C(=O)NC(=S)Nc2cccc(S(=O)(=O)N3CCOCC3)c2)cc1,44*,-2,6,1
Cc1cc(/C=c2\sc3nc4ccccc4n3c2=O)c(C)n1-c1ccc(F)cc1,32*,-1,-12,0
Nc1ncc(-c2ccncn2)c(-c2ccc(C(F)(F)F)nc2)n1,0,-1,8,0
Cn1c2c(c(=O)[nH]c1=O)C(c1cccc(Cl)c1Cl)C1=C(N2)c2ccccc2C1=O (centres undefined),3,0,2,0
SMILES,TEAD-YAP inh,GPR151 ag,MITF primary,FBW7 activator
CCOc1cc(-c2nnc(SCC(=O)Nc3ccc(C)c(Cl)c3)nc2-c2ccc(OC)c(OCC)c2)ccc1OC,20,-2,0,0
Cc1ccc(Nc2nc(CSc3nnc(N)s3)cs2)cc1,44*,0,7,0
O=[N+]([O-])c1ccc(N2CCN(Cc3ccccc3[N+](=O)[O-])CC2)cc1,27,1,9,-1
COc1ccc(-n2c(=S)[nH]c3cc(C(=O)Nc4ccc(F)cc4)ccc3c2=O)c(OC)c1,71*,2,3,0
CCOc1ccccc1OCC(=O)N/N=C/c1ccc(O)cc1,57*,0,8,0
O=C(/C=C/c1ccc(O)c(O)c1)c1ccc(O[C@@H]2O[C@H](CO)[C@@H](O)[C@H](O)[C@H]2O)c(O)c1O,2,3,56*,0
CN(C)CCNc1nc2ccccc2n2c1nc1ccccc12,65*,1,3,0
COc1cc(C(N)CC(=O)O)ccc1OCc1cnc(Cl)s1 (centres undefined),6,0,9,0
O=C(Cn1cc([N+](=O)[O-])cn1)OCc1ccccc1,0,-1,-7,0
COc1ccc2c(c1)sc1nc(-c3cc4ccccc4oc3=O)cn12,84*,0,-3,0
COc1ccc(N2CCN(C(=O)CN(c3ccccc3C)S(C)(=O)=O)CC2)cc1,1,-1,72*,0
FC(F)(F)c1nn2cc(-c3ccccc3)nc2s1,-42,0,-6,0
O=C(Cc1cn2ccsc2n1)N/N=C/c1ccc(O)c(O)c1O,-4,0,78*,-1
O=C1C=CC(=NS(=O)(=O)c2ccc(C(=O)O)cc2)C=C1,7,0,56*,0
O=C(CN1CCN(S(=O)(=O)c2ccc(Cl)cc2)CC1)c1ccc(O)c(O)c1,-3,-1,82*,0
CO/N=C/c1ccc(OC)c(Oc2nc(OC)cc(OC)n2)c1,33*,2,4,0
Cc1nc2cc(NC(=O)c3ccc4c(c3)OCCO4)ccc2s1,61*,-7,7,0
CCCn1cnc2sc(C(=O)N3CCN(c4ccccc4)CC3)c(C)c2c1=O,2,0,6,0
O=[N+]([O-])c1cccc(CN2CCN(S(=O)(=O)Cc3ccccc3)CC2)c1,17,4,31,0
CCCNc1nc(Nc2cnccn2)nc2c1ncn2C(C)C,46*,3,5,0
O=C(CC1CCCC1)NCC1CCC2(CCN(C(=O)c3ccc(F)cc3)CC2)O1 (centres undefined),12,1,25,2.0*
O=C(Cn1cnc2ccc(Br)cc2c1=O)OCc1ccccc1,10,0,-2,0
N#Cc1cc(-c2ccnc(Nc3ccc(-n4cnc(N5CCCC(O)C5)n4)cc3)n2)cc(N2CCOCC2)c1 (centres undefined),27,0,-6,0
Cc1ccc(C(=O)N/N=C/c2cc(Br)ccc2O)cn1,50*,0,84*,-1
COCCCNCCOc1ccc(OCc2ccccc2)cc1,-22,-2,47,0
SMILES,TEAD-YAP inh,GPR151 ag,MITF primary,FBW7 activator
CN1C2CCC1/C(=C\c1ccco1)C(=O)/C2=C\c1ccco1,4,-1,54*,0
Oc1ccccc1/C=N/c1ccnn1-c1ccccc1,32*,-9,9,0
CC(=O)N1C(=O)/C(=C2\SC(=S)N(c3ccccc3F)C2=O)c2ccccc21,0,0,-3,0
Cc1cc(=O)oc2cc(OCC(=O)OCC(=O)C(C)(C)C)ccc12,5,2,5,0
Cc1ccc(Oc2ccc(-c3cnc4ccccc4n3)cc2[N+](=O)[O-])c(-n2nc3ccccc3n2)c1,-1,1,6,0
CC(=O)c1cccc(-c2nc(NCCc3ccc(O)cc3)c3ncn(-c4ccsc4)c3n2)c1,82*,2,7,0
COc1ccc(C2=N/C(=C\c3cccc(Cl)c3)C(=O)O2)c(Br)c1,-2,0,11,0
CCOc1cc(S(=O)(=O)NCc2ccncc2)ccc1Cl,52*,1,8,0

# High-throughput results as filed in PubChem.
